Screening results deposited in PubChem BioAssay by National Center for Advancing Translational Sciences (NCATS).
Rab9 promoter act – activators of Rab9 promoter; AID 485297; Potency, µM (doses to about 9.22 µM), for inactives: at the highest dose activation, negative = inhibition, usual class: activators; 320,000 compounds, 2.8% hits; Huh7 Rab9 promoter-luciferase reporter, luminescence, 24 h; further: % of control where 0% means no effect; nearly all actives have a fitted effect of over 60% in size
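Rab9 promoter-driven luciferase in stably transfected Huh7 cells; 1500 cells/well rested 2 h, exposed to compound in DMSO for 24 h at 37 °C, 5% CO2. Luminescence read 10 min after adding luciferase reagent at ambient temperature.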
NPC1 prom act – activators of NPC1 promoter. Huh7 NPC1 promoter luciferase reporter, 24 h. Potency, µM (doses to about 9.22 µM), for inactives: at the highest dose activation, most hits filed as activators. 320,000 compounds, 2.4% hits. AID 485313; further: % of control where 0% means no effect; nearly all actives have a fitted effect of over 60% in size
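Quantitative HTS used a cell-based reporter: Huh7 cells stably bearing the NPC1 promoter upstream of luciferase were treated with compounds for 24 h, and promoter activation was read as luminescence.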
FLuc modulator – counter-screen for miR-21 project: firefly luciferase inhibitors or activators; purified FLuc, Km substrates, luminescence inhibition; 360,000 compounds, 6.9% hits; Potency, µM (series often up to 57.5 µM), without a hit: at the top dose activity change, negative = inhibition, hits mostly inhibitors; AID 588342;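 further: plate controls were vehicle for no effect and reference inhibitor for full effect; nearly all actives have a fitted effect of over 55% in size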
Target sequence (P08659 whole entry, looked up): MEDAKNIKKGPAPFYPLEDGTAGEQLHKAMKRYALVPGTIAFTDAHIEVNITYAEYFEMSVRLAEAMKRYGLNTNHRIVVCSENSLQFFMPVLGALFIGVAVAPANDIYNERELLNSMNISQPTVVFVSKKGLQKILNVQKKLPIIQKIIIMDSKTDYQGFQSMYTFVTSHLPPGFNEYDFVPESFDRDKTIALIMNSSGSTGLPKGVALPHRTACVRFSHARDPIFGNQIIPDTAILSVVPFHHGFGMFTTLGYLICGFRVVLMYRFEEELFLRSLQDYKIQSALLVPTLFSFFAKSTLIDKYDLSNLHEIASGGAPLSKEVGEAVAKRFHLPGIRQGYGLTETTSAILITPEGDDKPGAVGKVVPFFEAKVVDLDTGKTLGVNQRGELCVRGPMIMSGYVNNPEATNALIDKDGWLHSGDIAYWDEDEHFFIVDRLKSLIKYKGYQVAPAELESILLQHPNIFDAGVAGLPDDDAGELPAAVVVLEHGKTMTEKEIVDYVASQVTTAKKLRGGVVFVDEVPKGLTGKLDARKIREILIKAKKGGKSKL
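Biochemical qHTS of compounds, final roughly 60 µM downward over six points, against 10 nM purified firefly luciferase using Km concentrations of substrates (10 uM D-luciferin, 10 uM ATP) in Tris acetate pH 7.5 buffer; luminescence output.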
SMN2 splice up – enhancers of SMN2 splice variant expression. HEK293 SMN2-luciferase splicing reporter, luminescence, 30-36 h. Potency, µM (highest dose often 46.1 µM), without a hit: at the highest dose activity change, positive = activation, actives largely listed as activators. 210,000 compounds, 2.8% hits. AID 1458; further: % of control where 0% means no effect; nearly all actives have a fitted effect of over 55% in size
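HEK293 cells carry an SMN2 […]–luciferase reporter in which exon 7 inclusion puts luciferase in frame. Cells were plated 10-12 h before compound addition, then incubated 30-36 h at 37C. ONE-Glo luminescence was read; sodium butyrate at 4.5 mM final served as control.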
ELG1 genotox – induces genotoxicity in HEK293T cells with luciferase-tagged ELG1 | HEK293T ELG1-luciferase reporter, luminescence, 16 h | 330,000 compounds, 1.3% hits | Potency, µM (doses to about 46 µM), for the others: at the top dose activity change, positive = activation, actives largely listed as activators | AID 504466; further: % of control where 0% means no effect; nearly all actives have a fitted effect of over 60% in size
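Genotoxicity was scored as increased ELG1-luciferase reporter signal, measured by ONE-Glo luminescence (30 min, room temperature). Compound or vehicle exposure of the HEK293T reporter cells lasted 16 hr at 37°C.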
p53 reactivator – re-activators of mutant p53. H1299 p53-A138V BP100-luciferase reporter, luminescence, 24 h. Potency, µM (titrated, usually from 92.2 µM), without a hit: at the top dose activity change, positive = activation, usual class: activators. 320,000 compounds, 0.063% hits; further: % of control where 0% means no effect; nearly all actives have a fitted effect of over 45% in size
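p53-null H1299 cells stably carrying temperature-sensitive p53-A138V and a BP100-luciferase reporter were pinned with compounds (4-point, 1:5 series) and held 24 hrs at 37 deg C. Luminescence was read 10 min after detection reagent.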
* marks the source's active call; other numbers are inactive results; ? = inconclusive; / = no result shown; [ ] = remark or other dose. In the library only some 7.4% were active in any assay of this set; here they are far more common. The call rests on the fitted dose curve; in most records, active means well fitted curve in the direction sought with a large enough effect; inconclusive means small, poorly fitted or top-dose-only effect, or another doubt; inactive means no such curve, though single readings can be large; an effect the other way counts as inactive or inconclusive. Potency means the concentration at half of the fitted maximal effect.

SMILES | Rab9 promoter act | NPC1 prom act | FLuc modulator | SMN2 splice up | ELG1 genotox | p53 reactivator
CC(=O)c1cccc(NC(=O)c2oc(C)nc2C)c1 | 26.7% | -4.6% | -1.0% | / | 2.4% | -1.2%
Cc1cc(C(=O)CSc2nnc(-c3cccnc3)n2-c2ccccc2)c(C)n1CC1CCCO1 (centres undefined) | ? | 20.8% | 19µM* | -24.4% | 11.6% | 2.9%
Cc1ccc2nc(-c3ccncc3)c(Nc3ccccc3)n2c1 | -0.2% | -0.6% | 0.0% | 17.8µM* | -0.9% | -8.0%
O=C(Nc1ccc(Cl)cn1)c1ccc2ccccc2n1 | ? | ? | 1.51µM* | 20µM* | ? | 20.2%
O=C(N/N=C/c1cn(-c2ccccc2)nc1-c1cccs1)c1ccccc1F | 4.8% | 0.6% | 21.3µM* | 14.2% | -8.4% | 4.1%
Clc1ccc(-c2cnc3n2CCC3)cc1 | ? | 22.0% | 13.5µM* | -2.0% | 12.3% | ?
CCOc1ccc(NC(=O)c2ccc(N)cc2)cc1 | ? | ? | 9.53µM* | ? | ? | 19.1%
Cc1cc(O)c(C)c(O)c1C(=O)O | / | / | / | -1.6% | / | /
CNC(=O)/C(C#N)=C/c1cccc(Oc2ccccc2)c1 | -2.8% | -3.7% | 8.49µM* | / | ? | ?
Nc1nc(SCc2ccccc2)[nH]c(=O)c1-c1ccccc1 | ? | ? | 19µM* | 12.6µM* | 11.6µM* | ?
CC(C)(C)c1csc(NC(=O)c2ccccc2O)n1 | ? | ? | 0.536µM* | / | -3.4% | -14.9%
O=C(NCc1cccnc1)C1COc2ccccc2O1 (centres undefined) | 2.9% | -0.7% | 1.1% | -10.5% | 0.8% | 5.1%
N/C(=N\N=C\c1ccc2c(c1)OCO2)c1nonc1N | 0.316µM* | 0.398µM* | 0.953µM* | 3.55µM* | ? | ?
COc1ccc(-c2cccc(C(=O)NCC(=O)O)c2)cc1 | 24.7% | 14.9% | 13.5µM* | ? | ? | 13.7%
O=C(Nc1cccnc1)c1cccc(-c2cc3ccccc3oc2=O)c1 | -4.3%[1.84 µM] | 17.6% | ? | 19.8% | 11.8% | 3.4%
CNC(=O)COc1ccccc1C(=O)Nc1ccc2c(c1)oc1ccccc12 | -38.1% | -18.2% | 3.79µM* | -11.7% | 1.2% | -8.7%
CN(C)c1ccc(/C=C2\SC(=O)N(CCc3nnc(N)s3)C2=O)cc1 | ? | 0.1µM* | 0.135µM* | / | ? | 10.1%
COc1cccc(CNC(=O)Cn2nc(C)c3sc4ccccc4c3c2=O)c1OC | / | / | -1.5% | / | / | /
CC(C)CCOc1ccc(C2(C)NC(=O)NC2=O)cc1 (centres undefined) | -0.6% | -0.8% | -1.9% | / | -0.2% | /
O=C1c2ccccc2COc2ccc(O)cc21 | ? | 16.7% | ? | -13.0% | 13.4% | 1.8%
COc1ccccc1NC(=O)Nc1nc(-c2cccnc2)nc2ccccc12 | / | / | / | -10.4% | / | /
CCc1ccccc1NC(=O)CNC(=O)c1cccc(S(=O)(=O)N2CCN(Cc3ccccc3)CC2)c1 | -8.2% | 0.6% | 4.4% | / | -4.5% | -5.2%
C=CCOC(=O)/C(=C\c1cccc2ccccc12)NC(=O)c1ccccc1 | -1.0% | -0.6% | ? | -17.2% | -0.4% | 10.0%
O=c1[nH][nH]c(=O)c2c(NS(=O)(=O)c3ccccc3)cccc12 | 29.4% | 26.3% | 19µM* | 24.8% | ? | 14.0%
O=C(NCc1cccs1)O[C@H]1C[C@H]2CC[C@@H]1C2 | / | / | / | -12.7%[9.22 µM] | / | /
SMILES | Rab9 promoter act | NPC1 prom act | FLuc modulator | SMN2 splice up | ELG1 genotox | p53 reactivator
COc1ccc(NC(=O)CNC(=O)c2nn(-c3ccc(OC)cc3OC)c(=O)c3ccccc23)c(OC)c1 | -1.7% | 2.4% | 2.9% | / | 3.5% | -0.7%
Cc1ccccc1OCC(=O)OCC(=O)c1ccc(OCc2ccccc2)cc1 | ? | ? | -12.0% | 14.1µM* | ? | ?
CCOc1ccc(OCC)c(-c2c(=O)n(OCc3ccc(C(C)(C)C)cc3)c3ccccc3[n+]2[O-])c1 | -1.2% | -5.0% | 8.49µM* | -5.7% | -5.9% | -3.3%
N#C/C(=C\c1ccc2c(c1)OCCO2)C(=O)Nc1ccc(C(=O)O)cc1 | 15.5%[1.84 µM] | 21.4% | 0.338µM* | / | ? | 15.8%
CC[C@H](CO)NCCN[C@@H](CC)CO | / | / | / | -0.4%[20.6 µM] | / | /
O=C(COC(=O)c1cc(=O)[nH]c2ccccc12)c1ccc(Br)cc1 | -5.9% | 13.9% | ? | / | 11.4% | 6.7%
